An excerpt weighted towards active compounds, which were near 7.6% of everything screened.
Giardia killer: kills Giardia lamblia; Giardia lamblia trophozoite viability; activity change, % at 7.66 µM, hits read low; actives 0.15% (n = 340,000); in the data active means activity change below about -80%; inconclusive means between about -30% and that limit;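 further: parasites exposed to compound for two days anaerobically before the ATP read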
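Giardia trophozoites, 100 cells per well, were exposed to compounds for 48 hrs at 37 deg C under anaerobic conditions; viability was then read as ATP content by bioluminescence after 15-30 min at room temperature.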
ELG1 repair inh: inhibitors of ELG1-dependent DNA repair in HEK293T cells; AID 504467; actives 2.3% (n = 330,000); Potency, µM (series often up to 46.1 µM), hits mostly inhibitors; HEK293T ELG1-luciferase reporter, luminescence, 16 h; DNA damage induced by 5-fluorouridine; further: nearly all actives have a fitted effect of over 55% in size
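HEK293T cells expressing luciferase-tagged ELG1 (2,000/well) received 5-Fluorouridine plus compound or DMSO for 16 hr at 37 °C. Luciferase was read by ONE-Glo luminescence after 30 min at room temperature.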
VP16 counter: counter-screen for ROR gamma inhibitors: Gal4-VP16 reporter. Drosophila S2 Gal4-VP16 UAS-luciferase, luminescence, 20 h. Potency, µM (top dose mostly 53.6 µM), actives largely listed as inhibitors. actives 3.5% (n = 310,000);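 further: Gal4-VP16 expression switched on by copper sulfate through the metallothionein promoter; nearly all actives have a fitted effect of over 50% in size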
p53 reactivation: restores transcriptional activity of mutant p53 | H1299 p53-A138V BP100-luciferase reporter, luminescence, 24 h | Potency, µM (doses to about 92.2 µM), actives largely listed as activators | actives 0.063% (n = 320,000) | AID 504706; further: nearly all actives have a fitted effect of over 45% in size
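p53-null H1299 cells stably carrying temperature-sensitive p53-A138V and a BP100-luciferase reporter were pinned with compounds (4-point, 1:5 series) and held 24 hrs at 37 deg C. Luminescence was read 10 min after detection reagent.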
RORg inh: inhibitors of mouse ROR gamma transcriptional activity; P51450; Drosophila S2 Gal4-RORgamma UAS-luciferase reporter, 20 h; Potency, µM (highest dose often 53.6 µM), most hits filed as inhibitors; actives 5.4% (n = 310,000); AID 2551; further: nearly all actives have a fitted effect of over 60% in size
Target sequence (P51450 whole entry, looked up, the tested form may be a part): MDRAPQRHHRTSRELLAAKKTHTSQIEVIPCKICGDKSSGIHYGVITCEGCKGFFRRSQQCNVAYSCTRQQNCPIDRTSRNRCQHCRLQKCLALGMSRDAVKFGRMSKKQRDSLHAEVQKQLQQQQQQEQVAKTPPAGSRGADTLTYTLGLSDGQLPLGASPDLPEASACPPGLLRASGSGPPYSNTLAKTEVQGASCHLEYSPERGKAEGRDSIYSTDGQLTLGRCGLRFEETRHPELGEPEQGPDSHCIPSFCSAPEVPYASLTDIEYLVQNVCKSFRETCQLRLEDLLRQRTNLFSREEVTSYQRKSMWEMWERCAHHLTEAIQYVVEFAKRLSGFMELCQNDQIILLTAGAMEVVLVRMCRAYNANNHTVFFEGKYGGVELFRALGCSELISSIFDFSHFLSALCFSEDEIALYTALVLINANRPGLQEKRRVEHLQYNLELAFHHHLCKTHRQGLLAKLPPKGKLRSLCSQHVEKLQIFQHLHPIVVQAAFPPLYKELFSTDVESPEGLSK
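Compounds are pin-transferred onto Drosophila Schneider cells expressing a copper-inducible Gal4–ROR gamma transactivation domain fusion. After 1 hr, copper sulfate is added to 700 uM final; luciferase is read 20 hr later.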
BRCA1 expr up: increases BRCA1 expression; MCF7-BRCA1-FFLuc reporter, luminescence, 48 h; response scale: scaled: vehicle 0%, 10 µM genistein 100%; Potency, µM (top dose mostly 46.1 µM), usual class: activators; actives 1.1% (n = 380,000); AID 624202; further: nearly all actives have a fitted effect of over 80% in size
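Quantitative HTS in MCF7 cells stably reporting BRCA1 expression via firefly luciferase. Compound treatment lasts 48 h at 37 °C in phenol-red free MEM. Activation is expressed relative to genistein at 10 microM and DMSO.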
A number is an active result; n = inactive; u = inconclusive; x = no result given; [ ] = remark or other dose. Unless noted, the call rests on the fitted dose curve; in most records, active means well fitted curve in the direction sought with a large enough effect; inconclusive means small, poorly fitted or top-dose-only effect, or another doubt; inactive means no such curve, though single readings can be large; an effect the other way counts as inactive or inconclusive.

SMILES	Giardia killer	ELG1 repair inh	VP16 counter	p53 reactivation	RORg inh	BRCA1 expr up
Cc1cc(C)n(-c2nnc(C)c(=O)[nH]2)n1	n	n	n	n	15.8µM	n
N/C(Cn1cncn1)=N\NC(=O)C(=O)Nc1ccccc1	n	n	n	n	n	n
COc1ccc(N(C)C(=O)c2cc3c(s2)-c2ccc(Cl)cc2S(=O)(=O)C3)c(OC)c1	n	21µM	n	n	n	n
CCc1cc(=O)oc2c(C)c(OCC(=O)N3CCCc4ccccc43)ccc12	n	u	u	n	11µM	n
Cc1ccc(S(=O)(=O)N2CCC(C(=O)N[C@H](C(=O)N3CCN(C)CC3)C(C)C)CC2)cc1	n	n	n	n	n	n
CCOc1ccccc1NC(=O)N1CCCC1C(=O)NCc1cccs1 (centres undefined)	n	n	n	n	n	n
CC(=O)NC(=S)Nc1cccc([N+](=O)[O-])c1	n	n	n	n	u	n
N#CCSc1nc2sccc2c(=O)n1-c1ccccc1	n	n	n	n	n	n
COCCNC(=S)Nc1ccc2nsnc2c1	n	n	n	n	n	n
COc1ccccc1/C=N\NC(=O)c1c(C)nc2ccc(Cl)cn12	n	n	u	n	u	n
c1ccc(N/N=C(\Cc2ncc[nH]2)c2ccccc2)cc1	n	n	n	n	u	n
CCN(C(=O)c1cc(S(=O)(=O)N2CCc3ccccc32)cn1C)c1ccccc1	n	n	n	x	u	n
CCOc1cc(/C=N/NC(N)=O)cc(Br)c1OCc1ccccc1	n	n	n	n	n	n
Cc1ccc2c(c1)C=CC(C#N)N2C(=O)c1ccccc1 (centres undefined)	n	n	n	n	n	n
COc1ccc(NC(=O)c2nc[nH]c2C(=O)N[C@@H](C)c2ccccc2)cc1	n	u	8.9µM	n	6.3µM	n
CCCCCC(=O)N/N=C/c1ccc([N+](=O)[O-])o1	-103.0	x	n	x	n	n
Cc1nc(SCc2nc3ccccc3[nH]2)c2oc3cc([N+](=O)[O-])ccc3c2n1	n	23.1µM	x	n	x	n
S=c1[nH]c(-c2ccccc2)cs1	n	u	u	n	7.1µM	n
NC(=O)c1ccccc1NC(=S)NC(=O)c1ccc(Br)o1	n	u	n	u	n	n
O=C(CSc1ccc(-c2cccs2)nn1)N1CCCCC1	n	u	n	u	n	n
COc1ccc(S(=O)(=O)Nc2ccccc2C(=O)Nc2nc(-c3ccc(F)cc3)cs2)cc1OC	n	15µM	u	n	u	n
Cc1ccc(CNC(=S)Nc2ccc(OC(F)F)cc2C)cc1	n	n	4.47µM	n	5.62µM	n
CCC(CC)C(=O)Nc1cccc(C(=O)Nc2nccs2)c1	n	u	n	n	n	n[1.84 µM]
COc1ccc2c(c1)c(CC(=O)Nc1nnc(C3CC3)s1)c(C)n2C(=O)c1ccc(Cl)cc1	n	5.8µM	n	n	n	n
Cc1ccc(OCCN2CCN(C(=O)CCC(=O)Nc3nnc(CC(C)C)s3)CC2)cc1	n	2.59µM	n	n	u	n
SMILES	Giardia killer	ELG1 repair inh	VP16 counter	p53 reactivation	RORg inh	BRCA1 expr up
O=C(Cc1cccs1)N/N=C/C(Cl)=C/c1ccccc1	n	u	n	n	u	5.6µM
CCOC(=O)c1c(CSc2ccsc2)n(C)c2cc(Br)c(O)c(CN(C)C)c12	n	n	n	n	n	n
O=C(COc1ccc(Cl)cc1)NCCc1ccccn1	n	n	n	n	n	n
CC1=CC(C)(C)Nc2ccc(OC(=O)c3ccco3)cc21	n	u	5.6µM	n	2.8µM	n
O=C(Nc1ccc(Cc2ccncc2)cc1)c1ccc(Br)o1	n	u	n	n	n	u
CC1=NC(Nc2nc(C)c3ccccc3n2)=NC(C)(C)C1	n	n	n	n	n	n
COCCn1c(C23CC4CC(CC(C4)C2)C3)n[nH]c1=S	n	u	1.1µM	n	4µM	n
O=C(c1ccc([N+](=O)[O-])o1)N1CCN(c2nc3ccc(F)cc3s2)CC1	-89	u	x	n	x	n
CC(C)(C)S(=O)(=O)/C(C#N)=N/Nc1ccc(C#N)cc1	n	18.3µM	n	n	u	n
C=CCn1c(=NC(=O)c2cc(-c3cccs3)nc3ccccc23)sc2cc(S(N)(=O)=O)ccc21	n	18µM	n	n	u	n
C/C(=N\OC(=O)c1ccc(F)cc1)c1sc(-c2ccccc2)nc1C	n	u	n	u	n	2.82µM
C=CCN(CC=C)C(=S)NC(=O)Cc1cccc2ccccc12	n	n	0.79µM	n	0.2µM	n
CC(C)C[C@H](NC(=O)c1[nH]cnc1C(=O)N[C@@H](C)c1ccccc1)C(=O)OC(C)(C)C	n	u	0.63µM	n	0.63µM	n
COc1cccc(CNC(=O)CCNS(=O)(=O)c2ccc3c(c2)CC(C)N3C(C)=O)c1 (centres undefined)	n	8.2µM	n	n	n	n
C=CC[C@@H](CC(=O)N(CCO)Cc1ccccc1)C(=O)N[C@H](COC(=O)[C@@H](CC=C)CC(=O)OC(C)(C)C)Cc1c[nH]c2ccccc12	n	18µM	x	n	x	n
COC(=O)CC1C(=O)NCCN1C(=S)NC(=O)c1sc2ccccc2c1Cl (centres undefined)	n	n	7.08µM	n	0.631µM	n
COc1cc(C(=O)Oc2ccc(Br)cc2C(=S)N2CCOCC2)cc(OC)c1OC	n	n	n	n	n	n
CC1CC(C)CN(S(=O)(=O)c2ccc(NC(=O)CCN3C(=O)C4CC=CCC4C3=O)cc2)C1 (centres undefined)	n	u	x	n	x	n
COc1ccc(-c2cn3ccccc3n2)cc1	u	u	13µM	n	6.3µM	n
O=C(NCCc1nc2ccccc2n1CCCOc1ccc(Cl)cc1)C1CCCCC1	n	x	x	x	x	n
CC(C)CN1CCC(Oc2cccc(C(=O)NCCc3ccccc3)c2)CC1	n	n	n	39.8µM	n	n
COC(=O)c1sc(NC(=S)NC(=O)c2cc(OC)c(OC)c(OC)c2)nc1C	n	n	n	n	10µM	n
Cc1cc(C)c2nc(C)cc(N/N=C/c3ccc(O)cc3)c2c1	n	n	4.47µM	x	u	n
O=C(CSCCO)Nc1ccc(C2CCCCC2)cc1	n	u	5.62µM	n	n	n
CCNC(=O)Nc1nc2ccccc2s1	n	u	n	n	n	3.2µM
CC(C)COC(=O)c1nnsc1NC(=O)Nc1ccccc1	n	u	n	n	n	n
COc1ccc(NC(=O)CCNS(=O)(=O)c2ccc3c(c2)CC(C)N3C(C)=O)cc1 (centres undefined)	n	n	n	n	n	n
Cc1ccccc1CC(=O)OCC(=O)Nc1ccc(C)c(S(=O)(=O)N2CCCCC2)c1	n	n	x	u	x	n
